# CSC inhib: cancer stem cell inhibition | cancer stem cell-like cells viability, luminescence | inhibition, % at 7.5 µM | 300,000 tested, 1.1% active | AID 2717; in the data active means inhibition above about 75%; tested in HMLE shEcad cells
# Calb FLC: affects C. albicans growth with fluconazole; C. albicans CaCi-2 (fluconazole-resistant clinical isolate) + fluconazole, Alamar Blue growth, 48 h; growth inhibition, % (test concentration not listed); 300,000 tested, 0.57% active;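 active means growth inhibition above about 58% in most replicates, limit read from the data, passing the limit was not always enough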;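 further: all wells also contain fluconazole at 8 µg/ml as a sub-toxic cotreatment; 0% = median of DMSO wells and 100% = median of geldanamycin control wells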
# Beta apoptosis: blocks beta cell apoptosis; INS-1E cytokine-induced death, ATP luminescence, 48 h; percent of positive-control rescue, neutral wells zero; protection from apoptosis, % (no concentration beside the values); AID 435005; 300,000 tested, 0.8% active;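 active means Every replicate reaches about 75%, or at least half do and their mean reaches it too, limit read from the data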;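 further: 0% = cytokine-treated negative control wells and 100% = positive control rescue; higher means more ATP so stronger rescue from cytokine killing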
# MPTP inh: blocks calcium-induced mitochondrial swelling | isolated mouse mitochondria, Ca2+ swelling absorbance, 30 min | inhibition, % at 10 µM | 360,000 tested, 1.4% active | AID 602449;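 active means inhibition of 50% or more, scaled per plate between neutral and stimulator controls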;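 further: 0% = DMSO wells given calcium and 100% = 1 mM EGTA wells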
# Mdm2-MdmX inh: human Mdm2/MdmX binding inhibition; O15151+Q00987; SaOS-2 split-luciferase Mdm2/MdmX complementation, luminescence; inhibition, % at 8 µM; 330,000 tested, 3% active; AID 485346;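 active means inhibition of at least 50% at 8 µM in the primary screen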
# Target sequence (O15151 whole entry, looked up): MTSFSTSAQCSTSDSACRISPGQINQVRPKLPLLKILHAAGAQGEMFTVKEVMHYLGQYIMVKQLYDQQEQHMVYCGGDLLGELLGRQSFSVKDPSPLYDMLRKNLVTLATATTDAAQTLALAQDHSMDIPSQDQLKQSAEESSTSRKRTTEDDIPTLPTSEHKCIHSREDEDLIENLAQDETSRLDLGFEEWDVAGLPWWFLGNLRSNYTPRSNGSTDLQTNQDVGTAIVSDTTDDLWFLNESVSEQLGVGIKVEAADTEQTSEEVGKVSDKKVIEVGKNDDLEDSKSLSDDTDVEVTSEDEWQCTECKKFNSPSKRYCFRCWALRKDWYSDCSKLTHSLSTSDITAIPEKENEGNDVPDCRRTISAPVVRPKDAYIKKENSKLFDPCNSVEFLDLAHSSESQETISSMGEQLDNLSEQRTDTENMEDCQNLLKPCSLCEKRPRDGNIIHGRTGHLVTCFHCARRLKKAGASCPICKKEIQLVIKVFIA
# Target sequence (Q00987 whole entry, looked up): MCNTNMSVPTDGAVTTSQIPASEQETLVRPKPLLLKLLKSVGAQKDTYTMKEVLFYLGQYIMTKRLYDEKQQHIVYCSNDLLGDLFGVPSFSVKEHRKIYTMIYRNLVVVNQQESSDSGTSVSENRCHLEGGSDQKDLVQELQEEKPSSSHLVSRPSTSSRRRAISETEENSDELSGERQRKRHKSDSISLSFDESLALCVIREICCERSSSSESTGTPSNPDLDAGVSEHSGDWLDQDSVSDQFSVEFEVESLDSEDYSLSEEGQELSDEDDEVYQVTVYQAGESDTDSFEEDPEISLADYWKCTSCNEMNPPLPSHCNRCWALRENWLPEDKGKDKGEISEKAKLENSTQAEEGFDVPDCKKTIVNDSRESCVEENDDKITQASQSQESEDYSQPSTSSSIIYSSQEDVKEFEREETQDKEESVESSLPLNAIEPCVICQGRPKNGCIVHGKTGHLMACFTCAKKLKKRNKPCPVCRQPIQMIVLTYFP
# SKKanGAS inh: SKKanGAS growth inhibition. inhibition, % at 7.5 µM. AID 1662. 300,000 tested, 1.3% active. S. pyogenes SKKanGAS, kanamycin growth, BacTiter-Glo, 6 h;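 active means mean replicate score, as percent of positive control median, at least 50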;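 further: strain carries kanamycin resistance gene driven by streptokinase promoter and grows in 40 µg/ml kanamycin; loss of luminescence reflects streptokinase promoter inhibition or plain growth inhibition; 0% = median of DMSO wells and 100% = positive control at its reference dose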
# Mdm2 MdmX conf: human Mdm2/MdmX binding inhibition, confirmed. AID 489028. luminescent assay. shares compounds with Mdm2-MdmX inh. inhibition, % at 8 µM. 10,000 tested, 55% active; in the data active means inhibition above about 40%
# Full FLuc ctr: inhibits full-length luciferase, flagging false Mdm2/MdmX hits; 6,200 tested, 77% active; shares compounds with Mdm2-MdmX inh; SaOS-2 full-length luciferase counterscreen, luminescence; inhibition, % at 8 µM;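 active means mean inhibition at 8 µM reaching about 37%, which flags the compound as non-specific, limit read from the data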;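 further: p53-null SaOS-2 cells with luciferase driven by a doxycycline-inducible promoter; compound on cells about two nights before reading with doxycycline added after day one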
# The depositor's hits bear a star; u = inconclusive; x = not tested or not shown. Shown are actives, neighbours in structure and some others; about 5.4% of the full set was active somewhere.
SMILES,CSC inhib,Calb FLC,Beta apoptosis,MPTP inh,Mdm2-MdmX inh,SKKanGAS inh,Mdm2 MdmX conf,others
CC(=O)OCCNc1cc(SC(C)C)c2nonc2c1[N+](=O)[O-],1,-16,-1,1,7,x,x,
CCc1nn(C(C)C(=O)NCc2cccc(OC)c2)c(=O)c2cc3occc3n12 (stereo unspecified),12,-13,-2,0,10,3,x,
CCn1nnnc1NCc1ccc(OCc2ccc(F)cc2Cl)c(OC)c1,6,-6,2,0,19,-6,x,
O=C(N[C@H]1C/C=C\C[C@@H](CC(=O)N(CCO)Cc2ccccc2)C(=O)NC[C@H](c2ccccc2)OC1=O)OCC1c2ccccc2-c2ccccc21,104*,x,10,0,58*,x,12,
O=C(/C=C/Nc1ccccc1Br)c1ccccn1,-11,-1,25,2,75*,14,76*,Full FLuc ctr=24
CC1CCCCN1CCCNC(=O)c1ccc2nc(N3CCCCC3)sc2c1 (stereo unspecified),0,-7,1,-1,8,-2,x,
CC1CCc2c(sc3nc(C(C)(C)C)nc(N4CCN(C(=O)CCl)CC4)c23)C1 (stereo unspecified),63,31,98*,0,98*,70*,36,Full FLuc ctr=35
O=C(NNC(=O)C1CCN(S(=O)(=O)c2c(Cl)cccc2Cl)CC1)c1ccccc1O,-6,-5,19,0,56*,3,54*,Full FLuc ctr=54*
Cc1nc(N2CCN(C(=O)COc3ccccc3)CC2)c2c(C)c(C)sc2n1,21,8,3,0,36,12,x,
COc1ccccc1CNc1ccc2c(c1)CCC2,7,-4,17,0,-12,9,x,
CCOc1ccc2nc(NCCNC(=O)Nc3cccc(C)c3)c(C#N)cc2c1,-5,-22,52,5,36,-5,x,
O=C(NC(Cc1c[nH]c2ccccc12)C(=O)Nc1ccc(F)c([N+](=O)[O-])c1)c1cccs1 (stereo unspecified),39,-18,3,4,96*,11,87*,Full FLuc ctr=25
N#Cc1c(NC(=O)CSc2ncc(-c3ccccc3)n2CC2CCCO2)sc2c1CCCC2 (stereo unspecified),x,10,7,7,76*,6,42*,Full FLuc ctr=67*
Cc1cc(C)c(OCC(=O)Nc2ccccc2N2CCOCC2)c(C)c1,19,2,1,0,16,4,x,
CCc1nnc(NC(=O)CCC(=O)N2CCN(Cc3ccc(C)cc3C)CC2)s1,5,0,x,-2,12,-12,x,
COc1cccc(/C=C2\SC(=S)N(CCC(=O)N3CCCCC3CCO)C2=O)c1 (stereo unspecified),20,-1,-33,1,77*,-6,45*,Full FLuc ctr=40*
O=c1c2cnn(-c3ccccc3)c2nnn1Cc1ccccn1,-24,5,2,0,-13,1,x,
Cc1cc(N2CCCCC2)n2ncc(-c3ccccc3)c2n1,23,5,-1,1,40,4,x,
CN1CCN(c2ccc([N+](=O)[O-])cc2C(=O)c2ccc(Cl)cc2)CC1,-4,-6,18,-2,50*,5,61*,Full FLuc ctr=57*
COc1cc(/C=N/O)ccc1OCc1ccc(C(=O)O)cc1,-10,-8,-1,0,83*,13,78*,Full FLuc ctr=21
COc1cc(OC)c2c(-c3ccccc3)cc(=O)oc2c1C(CCN1CCCC(C)C1)c1ccc(N(C)C)cc1 (stereo unspecified),30,-22,16,2,77*,18,18,
CC[C@@H](C)[C@H](CNC)NC[C@@H](Cc1cccc2ccccc12)NCCc1cccc(C(F)(F)F)c1,u,112*,14,6,100*,99*,100*,Full FLuc ctr=52*
CCN1CCN(C(CNS(=O)(=O)c2ccc(Cl)cc2)c2cccnc2)CC1 (stereo unspecified),-2,5,3,-2,-16,-2,x,
Cc1nc2scc(-c3ccccc3)c2c(=O)o1,-12,6,-2,-1,4,-2,x,
Cc1ccn2c(NC3CCCC3)c(-c3ccccn3)nc2c1,62,-24,16,1,74*,91*,43*,Full FLuc ctr=43*

# Screening results from PubChem BioAssay.
